Compounds without any hit were thinned out: in the full panel of roughly 83,000, 20% have a hit.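 Treatment: one concentration, 48 hours, 96-well format. Scoring: percent growth, with anything below 10 considered active.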 A number with no mark means an inactive call. Calls of active or inactive are those of the source.
Experiments:
Experiment in all cases: NCI-60 one-dose screen, 48 h (100 = growth as untreated, 0 = no growth, -100 = all killed)
Conditions in all cases: 10 µM unless noted
[1] = system: RPMI-8226 leukemia
[2] = system: OVCAR-8 ovarian
[3] = system: OVCAR-5 ovarian
[4] = system: OVCAR-4 ovarian
[5] = system: SK-OV-3 ovarian
[6] = system: IGROV1 ovarian
[7] = system: OVCAR-3 ovarian
[8] = system: HS 578T breast
[9] = system: NCI/ADR-RES ovarian
[10] = system: T-47D breast
[11] = system: BT-549 breast
[12] = system: MDA-MB-435 melanoma
[13] = system: SW-620 colon
[14] = system: MCF7 breast
[15] = system: HCT-116 colon
[16] = system: HCC-2998 colon
[17] = system: KM12 colon

| SMILES | growth [1] | growth [2] | growth [3] | growth [4] | growth [5] [%] | growth [6] | growth [7] | growth [8] | growth [9] | growth [10] | growth [11] | growth [12] | growth [13] | growth [14] | growth [15] | growth [16] | growth [17] |
| --- | --- | --- | --- | --- | --- | --- | --- | --- | --- | --- | --- | --- | --- | --- | --- | --- | --- |
| Cc1cc(C)n(-c2nc(-c3cccs3)c(C#N)c(=O)[nH]2)n1 | 105% | 102% | 105% | 91.1% | 90.9 | 108% | 94.7% | 106% | 85.7% | 80.6% | 83% | 95.2% | 102% | 89.8% | 85.1% | 96.7% | 97.9% |
| CC(=O)Nc1ccc2c(c1)Cc1cc(F)ccc1-2 | 93.6% | 97.5% | 106% | 109% | 106 | 92.8% | 98.6% | 103% | 97.5% | 82.8% | 93.8% | 107% | 105% | 82.2% | 102% | 94.3% | 95.6% |
| O=C(O)COc1ccc2c(=O)c3sc4c(=O)c5ccccc5c(=O)c4c3c(=O)c2c1 | 43.6% | 43.8% | -53.7% (active) | 27.8% | 88.1 | 36.6% | 1.75% (active) | -10.1% (active) | 40.8% | 74.1% | -97% (active) | -88.6% (active) | 10.1% | -57% (active) | 24.9% | -21.1% (active) | 51.5% |
| COc1cc(/C=C/C(=O)c2cccs2)ccc1OCc1ccc(Cl)nc1 | 17.5% | 80.2% | 88.9% | 101% | 105 | 76.8% | 67.9% | 104% | 69.6% | 77.1% | 91.4% | 76.7% | 58.2% | 9.24% (active) | 75.1% | 99.8% | 28.5% |
| COc1ccc(Cl)c([N+](=O)[O-])c1 | 106% | 106% | 102% | 101% | 98 | 108% | 112% | 105% | 102% | 84% | 104% | 99.6% | 103% | 95.5% | 108% | 104% | 102% |
| O=c1c2ccccc2oc2ccc(OCCCCCCN3CCCCCC3)cc12 | 13.3% | 50.3% | 58.9% | 46.6% | 72.4 | 46.2% | 59.8% | 81.9% | 54.2% | 21.5% | 60.5% | 44.6% | 23.5% | 28.9% | 25.6% | 62.9% | 29% |
| CN(C)C(CNc1oc(-c2cccc3ccccc23)nc1C#N)c1ccco1 (stereo unspecified) | 87.8% | 96.4% | 94.6% | 83.2% | 104 | 95.7% | 96.2% | 89.6% | 94.8% | 72% | 91.4% | 97.4% | 103% | 87.8% | 89.3% | 105% | 97.4% |
| Nc1ccccc1NS(=O)(=O)c1ccc(Cl)cc1 | 95% | 108% | 95.3% | 100% | 105 | 98.3% | 105% | 98.6% | 97.3% | 106% | 101% | 90.6% | 99.3% | 94% | 97% | 84.4% | 100% |
| Cc1[nH]c(N=Nc2ccccc2)nc1N=Nc1ccccc1 | -2.66% (active) | 14.7% | 18.8% | 30.3% | 39 | -22.8% (active) | 33.2% | 61.5% | 0.979% (active) | 30.5% | 37.7% | 37.1% | 31.7% | 15.3% | 11.1% | 26.3% | 35.1% |
| C=C1C(=O)O[C@H]2[C@H]1CC/C(COC(=O)N1CCC[C@H]1C(=O)Nc1ccc(OC)c(C(N)=O)c1O)=C\CC[C@@]1(C)O[C@@H]21 | 1.38% (active) | 44.4% | 68.5% | 52% | 88.8 | 14.7% | 4.49% (active) | 71.8% | 106% | 29.8% | 38.5% | 44.3% | 2.83% (active) | 12.1% | 14.8% | 94.8% | 67.2% |
| O=C1C(Cl)=C(Nc2ccc3c(c2NC2=C(Cl)C(=O)c4ccccc4C2=O)C(=O)c2ccccc2C3=O)C(=O)c2ccccc21 | 28.1% | 22.3% | 3.29% (active) | -12% (active) | 90.3 | 6.05% (active) | -2.06% (active) | 42.2% | 7.89% (active) | 10.5% | 42.3% | -64.7% (active) | 24.7% | -7.63% (active) | 2.25% (active) | 67% | 39% |
| CCN(CC)CC#CCOC(=O)[C@]1(C)CCC[C@]2(C)[C@H]3C[C@H]4C(C(C)C)=C[C@]3(CC[C@H]21)[C@@H]1C(=O)CCC(=O)[C@@H]14 | 17.5% | 39.6% | 62.4% | 36.4% | 77.8 | 64.2% | 58.5% | 69.3% | 45.7% | 35.5% | 63.7% | 74% | 55.1% | 25.1% | 35.8% | 75% | 51.9% |
| COc1cc(C(=O)Nc2cc(OC)c3ccn(C)c3c2)cc2c1C[C@]1(C)CC[C@@H](O)C(C)(C)[C@H]1O2 | -31.1% (active) | 24.1% | 55.2% | 54.8% | 15.2 | 25.2% | -14.6% (active) | -12.5% (active) | 13.9% | 19.5% | 8.8% (active) | -36.1% (active) | 2.19% (active) | 6.32% (active) | 12.6% | 37.4% | 27% |
| Clc1ccc2c(NCCCNC3CCCCC3)ccnc2c1 | 82% | 54.7% | 114% | 91.2% | 140 | 111% | 109% | 108% | 109% | 108% | 107% | 84.6% | 111% | 90.7% | 64.5% | 91.3% | 101% |
| CCCCCCC/C=C/[C@H]1O[C@]23C(=O)C[C@@]4(C[C@@H](OC5OC(CO)C(O)C(O)C5O)C[C@@H]4[C@H]2C=C1C)OC3=O (stereo partly specified) | -1.42% (active) | 14.5% | 27.7% | 29.6% | 71.9 | 15.9% | 9.92% (active) | 61.7% | -5.53% (active) | 25.2% | -0.665% (active) | 3.95% (active) | 9.92% (active) | 14.4% | 1.7% (active) | 31.3% | 28.6% |
| Cc1nccc2c3ccc(OCc4cn(-c5ccccc5)nn4)cc3n(CCCc3ccccc3)c12 | 31.6% | 55.6% | 91.2% | 71.2% | 69.7 | 89.1% | 68.6% | 65.5% | 70.4% | 78.4% | 81.3% | 87.7% | 69% | 51.3% | 54% | 102% | 78% |
| CCCCCCCCCCCCCC1=NCC[N+]1(CCO)Cc1ccccc1 (stereo unspecified) | -47.2% (active) | -83% (active) | -15% (active) | -28.5% (active) | 48.8 | -72.6% (active) | -86.9% (active) | -36.5% (active) | -60.1% (active) | -72.8% (active) | -50.7% (active) | -91.8% (active) | -78.2% (active) | -84.8% (active) | -90.8% (active) | -75.3% (active) | -85.1% (active) |
| COc1cc(C2=NN(C=O)C(c3cccc(Nc4ccnc5cc(C(F)(F)F)ccc45)c3)C2)cc(OC)c1OC (stereo unspecified) | 27% | 61.9% | 102% | 59.1% | 81.6 | 67.3% | 54.6% | 87.5% | 55.3% | 43.6% | 56.1% | 43.5% | 64.6% | 38.4% | 58.4% | 70.1% | 59.7% |

— PubChem BioAssay (NCI)
